Source: PubChem
Most compounds without a hit are left out; they make up all but 6.7% or so of the library.
Pf Dd2 inh: inhibitors of Plasmodium falciparum Dd2 growth. P. falciparum Dd2 growth, SYBR Green, 72 h; hits give low values. activity change, % at 10 µM. 94,000 compounds, 2.3% hits. AID 1159554; in the data active = activity change below about -80%; inconclusive = no clear call, values can overlap the other calls
C diff growth: blocks growth of Clostridium difficile; Clostridium difficile clinical isolate growth, OD600, 24 h; hits give low values; growth activity, negative = inhibition, % at 16 µg/mL (by protocol); 86,000 compounds, 0.25% hits; AID 1259249;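 active = mean growth activity at or below -80% and every replicate also at or below -80%; inconclusive = mean at or below -80% but some replicate above -80%; inactive = mean growth activity above -80%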
T cruzi growth-1: blocks T. cruzi growth in NIH3T3 culture | T. cruzi beta-gal in NIH3T3, GalScreen luminescence, 90 h | inhibition, % at 8.34 µM | 77,000 compounds, 5.9% hits;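 active = mean inhibition above about 93%, with at least 55% of replicates each passing it, limit read from the data, passing the limit was not always enough; inconclusive = only one of those two conditions holds; inactive = neither condition holds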
T cruzi growth-2: Trypanosoma cruzi proliferation inhibition; shares compounds with T cruzi growth-1; T. cruzi beta-gal in NIH3T3, GalScreen luminescence, 90 h; AID 651739; 5,600 compounds, 72% hits; inhibition, % at 8.35 µM;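 active = mean replicate inhibition above about 95% and at least 55% of replicates individually reaching it, limit read from the data; inconclusive = only one of the two criteria is met; inactive = neither criterion is met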
T cruzi growth-3: Trypanosoma cruzi proliferation inhibition | inhibition, % at 2.09 µM | 5,600 compounds, 21% hits | T. cruzi beta-gal in NIH3T3, GalScreen luminescence, 90 h | shares compounds with T cruzi growth-1;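 active = mean inhibition above about 95%, with at least 55% of replicates also reaching it, limit read from the data; inconclusive = meets just one of the two conditions; inactive = meets neither condition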
3T3 cytotox: cytotoxicity in mouse NIH/3T3 fibroblasts; shares compounds with T cruzi growth-1; NIH/3T3 viability, CellTiter-Glo ATP luminescence, 90 h; cytotoxicity (signal decrease), % at 8.35 µM; 5,600 compounds, 14% hits;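 active = mean signal decrease across replicates above about 35% based on untreated-well scatter, with enough replicates individually passing, limit read from the data; inconclusive = no rule stated though some were filed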
3T3 cytotox 2: kills mouse NIH/3T3 fibroblasts; shares compounds with T cruzi growth-1; inhibition, % at 24.9 µM; AID 651744; 5,600 compounds, 56% hits; NIH/3T3 viability, CellTiter-Glo ATP luminescence, 90 h;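 active = mean loss of cell viability signal at or above a set limit, and enough replicates individually reaching it; inconclusive = meets only the mean limit or only the replicate share; inactive = meets neither condition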
A number is an active result; . = inactive; ? = inconclusive; / = no result given.

SMILES	Pf Dd2 inh	C diff growth	T cruzi growth-1	T cruzi growth-2	T cruzi growth-3	3T3 cytotox	3T3 cytotox 2
COc1ccc(NC(=O)N(C)C[C@@H]2Oc3ccc(NS(=O)(=O)c4ccc(Cl)cc4)cc3C(=O)N([C@@H](C)CO)C[C@H]2C)cc1	.	.	.	/	/	/	/
COc1cccc(S(=O)(=O)N2CCCCN3[C@H](CO)[C@H](c4ccc(-c5ccncc5)cc4)[C@@H]3C2)c1	.	.	113	109	104	.	.
C[C@@H]1CN([C@H](C)CO)S(=O)(=O)c2ccc(C#Cc3ccccc3F)cc2O[C@H]1CN(C)C(=O)Cc1ccncc1	.	.	/	/	/	/	/
C[C@H]1CN([C@@H](C)CO)C(=O)c2cc(NC(=O)Cc3cn(C)c4ccccc34)ccc2O[C@H]1CN(C)Cc1ccc(C(F)(F)F)cc1	.	.	?	100.7	.	.	.
C[C@H](CO)N1C[C@H](C)[C@H](CN(C)Cc2ccc(Oc3ccccc3)cc2)Oc2c(NC(=O)c3ccc(-c4nccs4)cc3)cccc2C1=O	.	/	103	110	109	.	25
C[C@@H]1CCCCO[C@@H](CN(C)C(=O)Nc2ccc(F)cc2)[C@H](C)CN([C@@H](C)CO)C(=O)c2cc(NC(=O)Cc3ccccc3)ccc2O1	.	.	.	/	/	/	/
OC[C@@H]1[C@H](c2ccc(-c3cccc(F)c3)cc2)[C@H]2CN(Cc3cncnc3)CCCCN12	.	.	95.6	.	.	.	102.1
C[C@@H]1CN([C@H](C)CO)C(=O)c2cc(NC(=O)Nc3ccc(C(F)(F)F)cc3)ccc2O[C@@H](C)CCCCO[C@H]1CN(C)C(=O)c1ccccc1	.	.	?	103	113	.	.
CC(C)NC(=O)Nc1ccc2c(c1)C(=O)N([C@@H](C)CO)C[C@H](C)[C@@H](CN(C)CC1CCCCC1)OCCCC[C@H](C)O2	.	/	.	/	/	/	/
CO[C@@H]1CN(C)C(=O)c2ccc(NC(=O)c3ccccn3)cc2OC[C@@H](C)N(C(=O)Nc2ccccc2Cl)C[C@H]1C	.	/	.	/	/	/	/
O=C(c1ccc(F)cc1)N1CCCCN2[C@H](C1)[C@@H](c1ccc(-c3ccccc3)cc1)[C@@H]2CO	.	.	.	/	/	/	/
Cc1cccc(-c2ccc([C@H]3[C@H](CO)N4CCCCN(S(=O)(=O)c5cccc(C)c5)C[C@@H]34)cc2)c1	.	.	98	.	101	115	106
Cc1ccccc1S(=O)(=O)N1C[C@H](O)COC[C@@H]2O[C@@H](CC(=O)N3CCN(C)CC3)CC[C@H]21	/	.	.	/	/	/	/
O=C(C[C@H]1CC[C@@H]2[C@H](COC[C@@H](O)CN2Cc2ccc(Oc3ccccc3)cc2)O1)N1CCN(c2ccccc2)CC1	.	.	130	.	.	.	91
COc1ccc(NC(=O)N(C)C[C@H]2OCCCC[C@@H](C)Oc3ccc(NC(=O)CCC(F)(F)F)cc3C(=O)N([C@@H](C)CO)C[C@H]2C)cc1	.	.	.	/	/	/	/
CC(C)CC#Cc1ccc2c(c1)O[C@@H](CN(C)C(=O)c1ccncc1)[C@H](C)CN([C@@H](C)CO)S2(=O)=O	.	.	.	/	/	/	/
CCCNC(=O)N[C@@H]1CC[C@@H](CCn2cc(C3CCCC3)nn2)O[C@H]1CO	.	/	.	/	/	/	/
C[C@@H]1CCCCO[C@H](CN(C)C(=O)Nc2ccc(C(F)(F)F)cc2)[C@H](C)CN([C@@H](C)CO)C(=O)c2cc(NC(=O)Nc3ccc4c(c3)OCO4)ccc2O1	.	.	117	107	109	.	.
C[C@@H]1CN([C@@H](C)CO)C(=O)c2cc(/C=C/c3ccccc3)cnc2O[C@@H]1CN(C)S(=O)(=O)c1ccccc1	.	.	.	/	/	/	/
COCC#Cc1ccc2c(c1)O[C@H](CN(C)S(=O)(=O)c1cccc(F)c1)[C@@H](C)CN([C@H](C)CO)S2(=O)=O	.	.	?	.	.	.	69
CO[C@@H]1CN(C)C(=O)c2ccc(NC(=O)NC3CCCCC3)cc2OC[C@@H](C)N(CCc2ccccc2)C[C@H]1C	.	/	117.8	110.1	.	.	.
CCS(=O)(=O)N1CC2(C1)CN(S(=O)(=O)c1ccccc1)[C@@H](CO)c1c2c2ccc(OC)cc2n1C	.	.	/	/	/	/	/
C[C@H]1CN([C@@H](C)CO)C(=O)c2cc(NC(=O)Cn3cnnn3)ccc2O[C@H]1CN(C)CC1CCCCC1	.	.	.	/	/	/	/
CCCN(C)C[C@@H]1OCCCC[C@H](C)Oc2ccc(NC(=O)CCCN(C)C)cc2C(=O)N([C@@H](C)CO)C[C@@H]1C	.	.	?	.	.	.	.
CCCC#Cc1ccc([C@@H]2[C@H]3CN(S(=O)(=O)c4ccccc4C)CCCCN3[C@H]2CO)cc1	.	.	111	96	?	?	106
SMILES	Pf Dd2 inh	C diff growth	T cruzi growth-1	T cruzi growth-2	T cruzi growth-3	3T3 cytotox	3T3 cytotox 2
CN(C)C(=O)C[C@H]1C[C@H]2c3cc(NC(=O)Nc4ccccc4)ccc3O[C@H]2[C@H](CO)O1	.	.	.	/	/	/	/
C[C@H](CO)N1C[C@H](C)[C@H](CN(C)Cc2ccc(C(=O)O)cc2)OCCCC[C@H](C)Oc2ccc(NC(=O)Nc3cccc4ccccc34)cc2C1=O	.	.	.	/	/	/	/
CO[C@@H]1CN(C)C(=O)c2ccc(NC(=O)C3CC3)cc2OC[C@@H](C)N(CC2CCCC2)C[C@H]1C	.	.	/	/	/	/	/
COc1ccc(S(=O)(=O)N(C)C[C@H]2OCCCC[C@@H](C)Oc3ccc(NC(=O)CCC(F)(F)F)cc3C(=O)N([C@H](C)CO)C[C@H]2C)cc1	.	.	.	/	/	/	/
CCCNC(=O)N1C[C@H](C)[C@@H](OC)CN(C)C(=O)c2cc(NS(=O)(=O)CC(F)(F)F)ccc2OC[C@H]1C	.	/	.	/	/	/	/
COCC1=C2[C@@H](c3ccccc3)OB(O)C[C@@H]2[C@@H]2C(=O)N(Cc3ccccc3)C(=O)[C@@H]2C1	/	.	/	/	/	/	/
C[C@@H]1CCCCO[C@H](CN(C)Cc2ccc(C(=O)O)cc2)[C@H](C)CN([C@@H](C)CO)C(=O)c2cc(NS(=O)(=O)c3cccs3)ccc2O1	.	.	.	/	/	/	/
Cc1cc(C(=O)Nc2ccc3c(c2)C(=O)N(C)[C@@H]2CC[C@H](CC(=O)NCc4ccc(-c5ccccc5)cc4)O[C@H]2CO3)no1	/	.	.	/	/	/	/
O=C(Nc1ccccc1)N1CCCCN2[C@H](C1)[C@H](c1ccc(C#Cc3ccccc3)cc1)[C@@H]2CO	.	.	106	104	.	.	39
O=C(C[C@@H]1C=C[C@@H](NC(=O)c2ccncc2)[C@H](CO)O1)NCCc1ccncc1	/	.	/	/	/	/	/
C[C@@H]1CCCCO[C@@H](CN(C)C)[C@@H](C)CN([C@H](C)CO)C(=O)c2cc(NC(=O)Nc3cccc4ccccc34)ccc2O1	.	.	.	/	/	/	/
COc1ccc(-c2ccc([C@@H]3[C@@H](CO)N(C(=O)NC(C)C)[C@H]3C#N)cc2)cc1	.	.	.	/	/	/	/
C[C@H]1CCCCO[C@@H](CN(C)C(=O)NC2CCCCC2)[C@@H](C)CN([C@@H](C)CO)C(=O)c2cc(NC(=O)Nc3ccccc3)ccc2O1	.	.	110.1	110.6	.	.	.
CCCN(C)C[C@H]1Oc2cc(C#Cc3ccccn3)ccc2S(=O)(=O)N([C@@H](C)CO)C[C@H]1C	.	.	.	/	/	/	/
